Results: PubChem BioAssay (NCI)
The panel holds about 79,000 compounds, 15% with a hit somewhere; the sample as a whole holds those more often. A number with no mark means an inactive call. The source made the active and inactive calls. No stated cut-off is given here; in the data, active means growth inhibition above about 70%; inactive means the rest.

Key:
[1] = NCI Yeast Anticancer Drug Screen. Data for the rad50 strain (AID 155);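 further: 0% = growth of vehicle-only cultures of the same strain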; details: S. cerevisiae rad50 strain growth inhibition, stronger effect = higher value
How it was run: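 Yeast carrying a defined DNA repair defect were exposed to test compounds, and growth was compared with vehicle-treated controls to give percent inhibition.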

[2] = NCI Yeast Anticancer Drug Screen. Data for the mec2-1 strain (AID 157); details: S. cerevisiae mec2-1 strain, stronger effect = higher value
How it was run: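 Vehicle-treated cultures served as reference for growth inhibition of compound-exposed mec2-1 yeast.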

[3] = NCI Yeast Anticancer Drug Screen. Data for the sgs1 mgt1 strain (AID 161);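 further: 0% = growth of cultures given vehicle only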; details: S. cerevisiae sgs1 mgt1 strain, stronger effect = higher value
How it was run: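 Genetically altered yeast, compound exposure, growth inhibition relative to vehicle.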

[4] = NCI Yeast Anticancer Drug Screen. Data for the cln2 rad14 strain (AID 165);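 further: 0% = growth equal to vehicle treated cultures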; details: S. cerevisiae cln2 rad14 strain, stronger effect = higher value
How it was run: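 Each compound was tested on cln2 rad14 yeast. Inhibition of growth was calculated against vehicle-exposed controls.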

[5] = NCI Yeast Anticancer Drug Screen. Data for the bub3 strain (AID 167); details: S. cerevisiae bub3 mutant strain, stronger effect = higher value
How it was run: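 Compounds were applied to a genetically altered yeast strain carrying a cell-cycle control defect. Growth inhibition was scored against vehicle-treated controls.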

[6] = NCI Yeast Anticancer Drug Screen. Data for the mlh1 rad18 strain (AID 175); details: S. cerevisiae mlh1 rad18 strain growth inhibition, stronger effect = higher value
How it was run: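 Vehicle-treated cultures served as the reference for growth inhibition in a yeast strain carrying DNA damage repair alterations exposed to each compound.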

[7] = at 5.0 µM (retest, dose inferred, filed as 0.5)
[8] = at 50.0 µM (retest, dose inferred, filed as 5.0)

SMILES | growth inhibition [1, 7] [%] | growth inhibition [1, 8] | growth inhibition ([1]; at 50.0 µM) | growth inhibition [2, 7] [%] | growth inhibition [2, 8] | growth inhibition ([2]; at 50.0 µM) | growth inhibition [3, 7] [%] | growth inhibition [3, 8] | growth inhibition ([3]; at 50.0 µM) | growth inhibition [4, 7] | growth inhibition [4, 8] | growth inhibition ([4]; at 50.0 µM) | growth inhibition [5, 7] [%] | growth inhibition [5, 8] | growth inhibition ([5]; at 50.0 µM) | growth inhibition [6, 7] | growth inhibition [6, 8] | growth inhibition ([6]; at 50.0 µM)
N=C(N)c1ccc(Oc2ccc(Oc3ccc(C(=N)N)cc3)cc2)cc1 | 43 | 69% | 70.8% (active) | 39 | 68% | 83.8% (active) | 59 | 89% (active) | 81.2% (active) | 50% | 80% (active) | 64.6% | 53 | 79% (active) | 65.7% | 57% | 90% (active) | 81.5% (active)
COC(=O)[C@H]1[C@@H](C(C)C)O[C@@H](C(C)C)O[C@H]1C(F)(F)F | -1 | 2% | 86.7% (active) | -13 | -25% | 92.5% (active) | -14 | -10% | 86.6% (active) | -15% | 1% | 88.5% (active) | -30 | 1% | 88.7% (active) | -15% | -13% | 84.4% (active)
O=C(/C=C/c1ccccc1)CCN1CCN(CCC(=O)/C=C/c2ccccc2)CC1 | 36 | 100% (active) | 99.2% (active) | 56 | 100% (active) | 99.5% (active) | 40 | 57% | 99.4% (active) | 88% (active) | 100% (active) | 99.4% (active) | 36 | 99% (active) | 99.4% (active) | 78% (active) | 100% (active) | 99.5% (active)
CC(CCC(=O)O)(Nc1ccc([N+](=O)[O-])cc1[N+](=O)[O-])C(=O)O (configuration not stated) | 51 | 99% (active) | 99.2% (active) | 41 | 100% (active) | 99.6% (active) | 52 | 99% (active) | 99.1% (active) | 18% | 100% (active) | 91.9% (active) | 34 | 100% (active) | 98.8% (active) | 57% | 100% (active) | 98.8% (active)
